Reference: PubChem BioAssay AID1159580 (chemical genetic matrix, 2015)
Several values for one entry are separate records, joined by “and”; a condition that tells them apart may be missing. Identical values can stand only once. About 2,000 (36%) of roughly 5,500 compounds were called active. Not shown: some 18% with an inconclusive outcome. Rule as the data show it: active = normalized growth mostly below about 0.91 (no sharp cut-off); inconclusive = no clear call, values can overlap the other calls; inactive = mostly above about 0.92. The list shows a part of the results.

Test: chemical genetic growth profiling, strain panel (AID 1159580);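 also: tested at 20 µM; growth read once vehicle control cultures reached saturation at 30 °C; 1 = growth at the plate median or of vehicle wells; lower values mean less growth of the strain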
Conditions: S. cerevisiae deletion strains, growth OD

Measured: normalized growth

CN[C@@H]1[C@H](O)[C@H](NC)[C@H]2O[C@@]3(O)C(=O)C[C@@H](C)O[C@H]3O[C@@H]2[C@H]1O
inactive: locus YAL013W, strain DEP1, hits give low values 1.01 | locus YAL021C, strain ccr4, hits give low values 0.982 | locus YAL026C, strain drs2, hits give low values 1 | locus YAL030W, strain snc1, hits give low values 1 | locus YBL061C, strain skt5, hits give low values 1.01 | locus YBR009C, strain hhf1, hits give low values 0.976 | locus YBR021W, strain FUR4, hits give low values 0.997 | locus YBR023C, strain chs3, hits give low values 1 | locus YBR171W, strain sec66, hits give low values 1.01 | locus YBR229C, strain ROT2, hits give low values 1.01 | locus YBR231C, strain swc5, hits give low values 1.01 | locus YBR279W, strain paf1, hits give low values 0.988 | locus YCL011C, strain gbp2, hits give low values 0.991 | locus YCL016C, strain dcc1, hits give low values 0.984 | locus YCL029C, strain bik1, hits give low values 1.03 | locus YCL061C, strain MRC1, hits give low values 1.02 | locus YCL069W, strain vba3, hits give low values 1 | locus YCR088W, strain abp1, hits give low values 1 | locus YDL005C, strain med2, hits give low values 1 | locus YDL035C, strain GPR1, hits give low values 1.02 | locus YDL040C, strain nat1, hits give low values 1.01 | locus YDL074C, strain BRE1, hits give low values 1.02 | locus YDL101C, strain DUN1, hits give low values 1.02 | locus YDL134C, strain PPH21, hits give low values 1.01 | locus YDL185W, strain tfp1, hits give low values 1.02 | locus YDL192W, strain arf1, hits give low values 1.02 | locus YDR001C, strain nth1, hits give low values 0.997 | locus YDR069C, strain doa4, hits give low values 1.02 | locus YDR101C, strain arx1, hits give low values 1.02 | locus YDR137W, strain rgp1, hits give low values 0.989 | locus YDR150W, strain NUM1, hits give low values 1.01 | locus YDR159W, strain sac3, hits give low values 0.969 | locus YDR162C, strain NBP2, hits give low values 1.03 | locus YDR195W, strain ref2 0.99 | locus YDR297W, strain sur2, hits give low values 1 | locus YDR318W, strain mcm21, hits give low values 1.03 | locus YDR334W, strain swr1, hits give low values 1 | locus YDR335W, strain msn5, hits give low values 1 | locus YDR388W, hits give low values 1.02 | locus YDR392W, strain spt3, hits give low values 0.956 | locus YDR502C, strain sam2, hits give low values 1.02 | locus YEL003W, strain gim4, hits give low values 1 | locus YEL037C, strain rad23, hits give low values 0.998 | locus YEL061C, strain CIN8 (second series), hits give low values 0.991 | locus YEL061C, strain CIN8, hits give low values 1.01 | locus YER015W, strain faa2, hits give low values 1 | locus YER016W, strain bim1, hits give low values 0.974 | locus YER110C, hits give low values 1.03 | locus YER111C, strain swi4, hits give low values 1.01 | locus YER155C, strain BEM2 (second series), hits give low values 1.04 | locus YER155C, strain BEM2, hits give low values 1.01 | locus YER167W, strain BCK2, hits give low values 1.02 | locus YFR010W, strain ubp6, hits give low values 1.02 | locus YGL078C, strain dbp3, hits give low values 1.02 | locus YGL086W, strain mad1, hits give low values 1.02 | locus YGL167C, strain pmr1, hits give low values 1.02 | locus YGL173C, strain kem1, hits give low values 1.03 | locus YGL227W, strain vid30, hits give low values 1.01 | locus YGL240W, strain doc1, hits give low values 1.03 | locus YGL248W, strain PDE1, hits give low values 1.02 | locus YGL253W, strain hxk2, hits give low values 0.973 | locus YGR078C, strain PAC10, hits give low values 1.02 | locus YGR135W, strain pre9, hits give low values 1.02 | locus YGR229C, strain SMI1, hits give low values 1.02 | locus YGR252W, strain gcn5, hits give low values 1.01 | locus YHR013C, strain ard1, hits give low values 0.993 | locus YHR027C, strain rpn1, hits give low values 0.993 | locus YHR030C, strain SLT2, hits give low values 1.02 and 0.968 | locus YHR079C, strain IRE1 (second series), hits give low values 1.03 | locus YHR079C, strain IRE1, hits give low values 0.953 | locus YHR094C, strain hxt1, hits give low values 1.02 | locus YHR129C, strain ARP1, hits give low values 1.01 | locus YHR142W, strain chs7, hits give low values 0.995 | locus YHR200W, strain rpn10, hits give low values 1 | locus YIL066C, strain RNR3, hits give low values 1.01 | locus YIL073C, strain SPO22, hits give low values 1.04 | locus YIL125W, strain kgd1, hits give low values 1.01 | locus YIR030C, strain dcg1, hits give low values 1.02 | locus YJL092W, strain hpr5, hits give low values 1.01 | locus YJL095W, strain BCK1 (second series), hits give low values 1.01 | locus YJL095W, strain BCK1, hits give low values 1.02 and 0.984 | locus YJL115W, strain asf1, hits give low values 0.998 | locus YJL129C, strain trk1, hits give low values 1.01 | locus YJL134W, strain LCB3, hits give low values 1.01 | locus YJL154C, strain vps35, hits give low values 0.991 | locus YJL164C, strain tpk1, hits give low values 0.987 | locus YJL166W, strain qcr8, hits give low values 1.02 | locus YJL168C, strain set2, hits give low values 1.02 | locus YJL187C, strain SWE1 (second series), hits give low values 1.02 | locus YJR043C, strain POL32, hits give low values 1.01 | locus YJR066W, strain TOR1, hits give low values 0.977
